Source: PubChem BioAssay (NCATS)
Records with an inconclusive call do not appear. A call without a number means that no potency is given here. Active and inactive are the calls of the source. Unless noted, calls come from the whole dose curve; as a rule, active = well fitted curve in the direction sought with a large enough effect; inconclusive = small, poorly fitted or top-dose-only effect, or another doubt; inactive = no such curve, though single readings can be large; an effect the other way counts as inactive or inconclusive.

Tests used:
[1] = High Content Imaging Cell-Based qHTS for Inhibitors of the mTORC1 Signaling Pathway in MEF Cells (AID 2667);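 note: Tsc2-/- p53-/- MEFs stably re-expressing wild-type Tsc2 exposed 24 h; series mostly up to about 38 µM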
Summary of the method: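 WT MEFs (Tsc2-/-, p53-/- re-expressing Tsc2), in DMEM + 10% FBS, were treated with compound for 24 h at 37 C. Cells were then fixed and stained for phospho-rpS6 Ser235/236 with propidium iodide as cell count. Values are % positive cells, with thresholds set against rapamycin-treated cells.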

[2] = Cytometry Cell-Based qHTS for Inhibitors of the mTORC1 Signaling Pathway in MEF cells (AID 2668);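 note: Tsc2-/- p53-/- mouse embryonic fibroblasts stably re-expressing wild-type Tsc2; percent cells positive for phospho-rpS6 Ser235/236 relative to propidium iodide stain; series mostly up to about 38 µM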
Summary of the method: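 Pathway inhibition in WT Tsc2-rescued Tsc2-/-, p53-/- MEFs is measured as the Alexa-488 phospho-rpS6 to propidium iodide intensity ratio after 24 hrs of compound at 37 degree Celsius. PI-stained cell number gives viability.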

[3] = Validation screen for small molecules that induce DNA re-replication in MCF 10A normal breast cells (AID 463097); note: nearly all actives have a fitted effect of over 60% in size
Summary of the method: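 DNA re-replication was detected as a rise in nuclei with elevated Hoechst fluorescence after a 48 hr compound exposure of MCF 10A cells at 37 C.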

[4] = target: Ubiquitin carboxyl-terminal hydrolase 2 (Homo sapiens) (UniProt O75604); assay: qHTS Validation Assay for Inhibitors of Ubiquitin-specific Protease USP2a Using CHOP2 as the Reporter (AID 463106)
Summary of the method: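 USP2 core (10 nM final) was preincubated with compound 30 min at RT in pH 8.0 Tris/CaCl2/beta-ME/CHAPS buffer. Ub-CHOP2 and reporter substrate (25 nM final each) were then added, with fluorescence (Ex 485/Em 531) read after 60 min. Data were normalized to NEM full inhibition and fitted to concentration-response curves.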

[5] = target: DNA polymerase III PolC-type (Bacillus subtilis (strain 168)) (UniProt P13267); assay: qHTS Validation Assay for the Inhibitors of DNA Replication in Gram-Positive Bacteria (AID 485295);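 note: reconstituted holoenzyme with PolC plus beta clamp SSB and primase; PicoGreen fluorescence of double-stranded DNA made on primed circular M13 template; series mostly up to about 57 µM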
Summary of the method: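 Primed replication of single-stranded M13Gori by a four-protein B. subtilis holoenzyme is measured at room temperature. Double-stranded product is quantified by PicoGreen fluorescence after an EDTA stop; inhibition is scaled between DMSO and EDTA controls.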

[6] = target: Tumor susceptibility gene 101 protein (Homo sapiens) (UniProt Q99816); assay: qHTS Validation Assay for Iinhibitors of HIV-1 Budding by Blocking the Interaction of PTAP/TSG101 (AID 485342; calls by dose curve)
Summary of the method: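 Fluorescence anisotropy measured PTAP-Tsg101 interaction. Final concentrations were 10 uM protein domain and 50 nM labeled peptide, equilibrated 20 min at room temperature.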

[7] = target: Beta-2 adrenergic receptor (Homo sapiens) (UniProt P07550); assay: qHTS validation assay of beta-arrestin-biased ligands of beta2-adrenergic receptor (AID 485366)
Summary of the method: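 Values derive from curve-fitted %Activity of a luminescent beta-arrestin recruitment reporter; compounds tested up to 46 microM on Tango cells for 18 hr at 37 degrees C, 5% CO2.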

[8] = target: ATP-dependent 6-phosphofructokinase (Trypanosoma brucei brucei) (UniProt O15648); assay: qHTS Validation Assay to Find Inhibitors of T. brucei phosphofructokinase (AID 485368)
Summary of the method: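 Enzyme reaction in triethanolamine buffer pH 8.0 with 5 mM MgCl2, 0.01% Tween20 and 0.1% BSA; PFK 1.25 nM, F6P 0.5 mM, ATP 0.1 mM, 45 min RT. ADP quantified by ADP-Glo.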

[9] = Quantitative high throughput screen for delayed death inhibitors of the malarial parasite plastid, 96 hour incubation (AID 488745); note: nearly all actives have a fitted effect of over 70% in size; note: potency is the fitted concentration of half-maximal effect
Summary of the method: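 Growth of reporter-bearing P. falciparum in red cells is measured after 96 h with compound, covering two erythrocytic cycles. Luminescence from the integrated luciferase serves as the growth signal.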

[10] = Quantitative high throughput screen for delayed death inhibitors of the malarial parasite plastid, 48 hour incubation (AID 488752); note: nearly all actives have a fitted effect of over 65% in size; note: potency is the fitted concentration of half-maximal effect
Summary of the method: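 One parasite generation (48 h, 37 C, 5% CO2) of luciferase-reporter P. falciparum in erythrocytes is run with test compound; decreased luminescence indicates inhibited growth.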

[11] = target: Thioredoxin reductase 1, cytoplasmic (Rattus norvegicus) (UniProt O89049); assay: qHTS Assay for Substrates of Mammalian Selenoprotein Thioredoxin Reductase 1 (TrxR1) (AID 488772);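 note: NADPH fluorescence in the first read after selenite addition and not the 8 min delta; series mostly up to about 57 µM; a drop in NADPH fluorescence below the no-compound background marks a TrxR1 substrate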
Summary of the method: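 Quantitative HTS in Tris-HCl buffer at pH 7.5 with EDTA and Tween-20, using rat TrxR1, 400 uM NADPH and 400 uM selenite (final). A fall in initial NADPH fluorescence relative to background marked substrate behaviour.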

[12] = target: Thioredoxin reductase 1, cytoplasmic (Rattus norvegicus) (UniProt O89049); assay: qHTS Assay for Inhibitors of Mammalian Selenoprotein Thioredoxin Reductase 1 (TrxR1) (AID 488773); details: Potency: inhibition;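 note: drop in NADPH fluorescence over an 8 min run after selenite addition; series mostly up to about 57 µM; nearly all actives have a fitted effect of over 40% in size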
Summary of the method: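 Steps: enzyme (90 nM) plus NADPH (400 uM final), 5 min at ~22 deg C; compound added, 15 min; selenite (400 uM final) added; fluorescence followed for 8 min. Concentration-response curves derived from the normalized delta values.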

[13] = target: Flap endonuclease 1 (Homo sapiens) (UniProt P39748); assay: qHTS Validation Assay for the Inhibitors of Human Flap endonuclease 1 (FEN1) (AID 488816)
Summary of the method: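 Human FEN1 (10 nM) preincubated 15 min at room temperature with compounds, then flap DNA substrate added at 50 nM final. Fluorescence read at 0 and 15 min; concentration-response fitted with four-parameter Hill equation.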

[14] = target: M-phase phosphoprotein 8 (Homo sapiens) (UniProt Q99549); assay: qHTS Validation Assay for Inhibitors for MPP8 Chromodomain Interactions with Methylated Histone Tails (AID 488949); note: nearly all actives have a fitted effect of over 55% in size; note: potency is the fitted concentration of half-maximal effect
Summary of the method: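 Disruption of the preformed MPP8–trimethyl-H3K9 peptide complex (both 50 nM, 30 min, RT) is measured after 30 min compound exposure, using AlphaScreen proximity beads; aurintricarboxylic acid titration serves as plate control.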

[15] = target: Chromobox protein homolog 1 (Homo sapiens) (UniProt P83916); assay: qHTS Validation Assay for Inhibitors of HP1-beta Chromodomain Interactions with Methylated Histone Tails (AID 488953);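 note: loss of AlphaScreen luminescence from HP1-beta binding biotinylated H3K9me3 peptide; series mostly up to about 110 µM; nearly all actives have a fitted effect of over 50% in size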
Summary of the method: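 Measured as loss of AlphaScreen luminescence from streptavidin donor and nickel acceptor beads (10 ug/mL final) bridging HP1-beta and biotin-H3(1-18)K9me3, each 50 nM. Compounds met the preassembled complex for 30 min at RT.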

[16] = target: Methanococcus maripaludis chaperonin (MmCpn) (UniProt Q6LX38); assay: High-Throughput Screening for Modulators of Cytosolic Chaperonin Activity: MmCpn Primary Screen (AID 488978);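 note: 50 nM MmCpn enzyme hydrolysing 30 µM ATP at 37 °C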
Summary of the method: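 Measures ATPase turnover of the M. maripaludis chaperonin (50 nM final) against 30 uM ATP over 10 min at 37C, with compound added 5 min beforehand at room temperature. ADP is quantified by HTRF immunodetection.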

[17] = target: Transient receptor potential cation channel subfamily V member 1 (Homo sapiens) (UniProt Q8NER1); assay: HTS Assay for Compounds that Act as Enhancers of the Vanilloid Receptor 1 (AID 488979)
Summary of the method: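 TRPV1 cells loaded with Fluo-8 calcium dye; compound added and Ca2+ signal (ex 480/em 520 nm) followed 3 min, then capsaicin at EC20 added and read 2 more min to detect enhancement.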

[18] = target: Thyrotropin receptor (Homo sapiens) (UniProt P16473); assay: qHTS Assay for Antagonists of the Thyroid Stimulating Hormone Receptor (AID 488980); note: series mostly up to about 58 µM
Summary of the method: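 Cells expressing human TSHR (HEK293) are dispensed in HBSS/HEPES containing 70 uM RO 20-1724, compound is added, then TSH at EC80 (4 nM final). Antibody in lysis buffer follows, 30 minutes at room temperature before HTRF detection.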

[19] = qHTS Validation Assay to Find Inhibitors of Chronic Active B-Cell Receptor Signaling (AID 485345; active = well fitted curve in the direction sought with a large enough effect in the main read-out, with a control signal flat, not every such curve was filed as active)
Summary of the method: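 TMD8 ABC-DLBCL cells stably carrying doxycycline-inducible IkappaBalpha–green luciferase fusion plus unfused red luciferase; compounds 46 uM to 3 nM, 4 h at 37C with doxycycline. Corrected green/red luminescence ratio normalized to 10 uM MG-132 and basal cell wells; curves fitted.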

[20] = target: D(1A) dopamine receptor (Homo sapiens) (UniProt P21728); assay: HTS Assay for Allosteric Agonists of the Human D1 Dopamine Receptor: Primary Screen for Agonists (AID 488981)
Summary of the method: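 Tetracycline-induced HEK293 Trex D1 cells with forced coupling to calcium, loaded with no-wash calcium dye; kinetic fluorescence read 180 s after compound addition for agonism, then a further 180 s after an EC20 dopamine challenge for potentiation.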

Chain of Thioredoxin reductase 1, cytoplasmic (Rattus norvegicus) (O89049 whole entry, looked up): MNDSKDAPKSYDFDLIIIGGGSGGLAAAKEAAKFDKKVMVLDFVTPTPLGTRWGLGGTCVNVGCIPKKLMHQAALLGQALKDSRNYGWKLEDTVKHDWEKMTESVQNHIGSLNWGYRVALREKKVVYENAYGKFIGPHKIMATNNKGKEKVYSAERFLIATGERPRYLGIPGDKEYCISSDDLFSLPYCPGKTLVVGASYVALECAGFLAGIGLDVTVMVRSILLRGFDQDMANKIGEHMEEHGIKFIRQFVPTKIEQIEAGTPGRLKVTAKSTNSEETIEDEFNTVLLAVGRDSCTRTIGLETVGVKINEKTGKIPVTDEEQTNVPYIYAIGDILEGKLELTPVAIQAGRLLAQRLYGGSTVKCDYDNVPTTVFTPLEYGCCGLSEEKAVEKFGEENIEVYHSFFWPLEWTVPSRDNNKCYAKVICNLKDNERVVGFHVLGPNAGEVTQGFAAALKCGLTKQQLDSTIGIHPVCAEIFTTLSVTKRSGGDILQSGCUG
Chain of Beta-2 adrenergic receptor (Homo sapiens) (P07550 whole entry, looked up): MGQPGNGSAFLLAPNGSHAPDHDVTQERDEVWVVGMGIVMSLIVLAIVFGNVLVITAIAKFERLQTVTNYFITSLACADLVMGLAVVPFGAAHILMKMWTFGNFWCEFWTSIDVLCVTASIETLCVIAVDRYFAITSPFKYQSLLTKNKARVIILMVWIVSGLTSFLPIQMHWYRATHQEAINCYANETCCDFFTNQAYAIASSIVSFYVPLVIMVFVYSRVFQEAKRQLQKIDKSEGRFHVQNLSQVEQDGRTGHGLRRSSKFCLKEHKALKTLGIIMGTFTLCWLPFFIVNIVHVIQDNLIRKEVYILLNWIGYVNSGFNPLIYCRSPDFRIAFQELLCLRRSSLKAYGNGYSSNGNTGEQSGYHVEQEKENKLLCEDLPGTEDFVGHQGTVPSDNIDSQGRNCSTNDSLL
Chain of Methanococcus maripaludis chaperonin (MmCpn) (Q6LX38 1-543): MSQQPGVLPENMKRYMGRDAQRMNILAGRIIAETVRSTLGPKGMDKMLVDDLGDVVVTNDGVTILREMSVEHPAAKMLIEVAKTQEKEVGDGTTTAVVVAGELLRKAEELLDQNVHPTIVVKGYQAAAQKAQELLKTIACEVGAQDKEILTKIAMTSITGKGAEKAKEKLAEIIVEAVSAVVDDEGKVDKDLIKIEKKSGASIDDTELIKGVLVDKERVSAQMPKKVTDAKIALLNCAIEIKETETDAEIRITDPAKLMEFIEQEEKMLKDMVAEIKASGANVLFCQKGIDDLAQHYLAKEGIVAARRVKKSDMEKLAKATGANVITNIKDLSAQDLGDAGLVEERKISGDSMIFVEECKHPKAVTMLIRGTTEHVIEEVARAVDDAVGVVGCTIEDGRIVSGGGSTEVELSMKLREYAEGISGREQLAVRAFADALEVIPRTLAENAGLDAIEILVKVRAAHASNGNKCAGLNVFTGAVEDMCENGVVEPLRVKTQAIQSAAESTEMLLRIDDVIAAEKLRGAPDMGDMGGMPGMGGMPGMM
Chain of M-phase phosphoprotein 8 (Homo sapiens) (Q99549 whole entry, looked up): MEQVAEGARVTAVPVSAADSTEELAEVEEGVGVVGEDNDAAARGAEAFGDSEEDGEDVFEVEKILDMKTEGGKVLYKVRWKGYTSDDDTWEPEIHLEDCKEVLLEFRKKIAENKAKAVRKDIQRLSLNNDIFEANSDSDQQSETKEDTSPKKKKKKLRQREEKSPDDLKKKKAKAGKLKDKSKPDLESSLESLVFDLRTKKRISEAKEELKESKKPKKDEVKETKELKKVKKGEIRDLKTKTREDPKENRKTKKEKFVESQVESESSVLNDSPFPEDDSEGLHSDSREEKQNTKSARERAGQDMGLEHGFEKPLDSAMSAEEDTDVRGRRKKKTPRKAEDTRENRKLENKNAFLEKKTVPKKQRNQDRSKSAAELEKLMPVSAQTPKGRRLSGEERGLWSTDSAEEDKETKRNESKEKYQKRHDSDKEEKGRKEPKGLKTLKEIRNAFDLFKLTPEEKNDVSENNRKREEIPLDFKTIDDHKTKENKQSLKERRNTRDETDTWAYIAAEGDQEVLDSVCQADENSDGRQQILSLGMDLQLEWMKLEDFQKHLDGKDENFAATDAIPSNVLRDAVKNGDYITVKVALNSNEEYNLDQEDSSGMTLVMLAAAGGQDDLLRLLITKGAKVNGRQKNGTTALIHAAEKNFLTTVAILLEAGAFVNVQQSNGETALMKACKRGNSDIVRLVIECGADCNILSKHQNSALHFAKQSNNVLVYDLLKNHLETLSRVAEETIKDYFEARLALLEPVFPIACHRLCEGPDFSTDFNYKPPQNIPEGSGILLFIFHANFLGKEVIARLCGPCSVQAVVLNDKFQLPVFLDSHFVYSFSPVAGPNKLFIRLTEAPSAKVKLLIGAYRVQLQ
Chain of ATP-dependent 6-phosphofructokinase (Trypanosoma brucei brucei) (O15648 whole entry, looked up): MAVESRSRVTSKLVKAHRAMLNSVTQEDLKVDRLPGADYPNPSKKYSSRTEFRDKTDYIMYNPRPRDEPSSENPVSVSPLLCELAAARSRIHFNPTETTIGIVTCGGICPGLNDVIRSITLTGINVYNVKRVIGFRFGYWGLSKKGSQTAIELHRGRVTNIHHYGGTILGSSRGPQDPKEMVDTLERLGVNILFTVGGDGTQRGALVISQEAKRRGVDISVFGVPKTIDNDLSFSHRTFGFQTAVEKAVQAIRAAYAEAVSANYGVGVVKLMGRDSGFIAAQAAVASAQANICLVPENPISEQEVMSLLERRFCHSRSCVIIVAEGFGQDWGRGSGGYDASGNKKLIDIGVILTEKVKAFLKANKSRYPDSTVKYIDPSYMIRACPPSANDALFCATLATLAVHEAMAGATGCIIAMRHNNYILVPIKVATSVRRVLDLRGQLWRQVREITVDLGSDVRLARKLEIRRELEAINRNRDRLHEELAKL
Chain of Chromobox protein homolog 1 (Homo sapiens) (P83916 whole entry, looked up): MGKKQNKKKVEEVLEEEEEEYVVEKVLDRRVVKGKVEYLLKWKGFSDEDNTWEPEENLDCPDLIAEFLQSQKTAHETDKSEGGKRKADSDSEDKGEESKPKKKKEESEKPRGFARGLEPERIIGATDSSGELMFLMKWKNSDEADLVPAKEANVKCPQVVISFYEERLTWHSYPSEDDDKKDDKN
Chain of DNA polymerase III PolC-type (Bacillus subtilis (strain 168)) (P13267 whole entry, looked up): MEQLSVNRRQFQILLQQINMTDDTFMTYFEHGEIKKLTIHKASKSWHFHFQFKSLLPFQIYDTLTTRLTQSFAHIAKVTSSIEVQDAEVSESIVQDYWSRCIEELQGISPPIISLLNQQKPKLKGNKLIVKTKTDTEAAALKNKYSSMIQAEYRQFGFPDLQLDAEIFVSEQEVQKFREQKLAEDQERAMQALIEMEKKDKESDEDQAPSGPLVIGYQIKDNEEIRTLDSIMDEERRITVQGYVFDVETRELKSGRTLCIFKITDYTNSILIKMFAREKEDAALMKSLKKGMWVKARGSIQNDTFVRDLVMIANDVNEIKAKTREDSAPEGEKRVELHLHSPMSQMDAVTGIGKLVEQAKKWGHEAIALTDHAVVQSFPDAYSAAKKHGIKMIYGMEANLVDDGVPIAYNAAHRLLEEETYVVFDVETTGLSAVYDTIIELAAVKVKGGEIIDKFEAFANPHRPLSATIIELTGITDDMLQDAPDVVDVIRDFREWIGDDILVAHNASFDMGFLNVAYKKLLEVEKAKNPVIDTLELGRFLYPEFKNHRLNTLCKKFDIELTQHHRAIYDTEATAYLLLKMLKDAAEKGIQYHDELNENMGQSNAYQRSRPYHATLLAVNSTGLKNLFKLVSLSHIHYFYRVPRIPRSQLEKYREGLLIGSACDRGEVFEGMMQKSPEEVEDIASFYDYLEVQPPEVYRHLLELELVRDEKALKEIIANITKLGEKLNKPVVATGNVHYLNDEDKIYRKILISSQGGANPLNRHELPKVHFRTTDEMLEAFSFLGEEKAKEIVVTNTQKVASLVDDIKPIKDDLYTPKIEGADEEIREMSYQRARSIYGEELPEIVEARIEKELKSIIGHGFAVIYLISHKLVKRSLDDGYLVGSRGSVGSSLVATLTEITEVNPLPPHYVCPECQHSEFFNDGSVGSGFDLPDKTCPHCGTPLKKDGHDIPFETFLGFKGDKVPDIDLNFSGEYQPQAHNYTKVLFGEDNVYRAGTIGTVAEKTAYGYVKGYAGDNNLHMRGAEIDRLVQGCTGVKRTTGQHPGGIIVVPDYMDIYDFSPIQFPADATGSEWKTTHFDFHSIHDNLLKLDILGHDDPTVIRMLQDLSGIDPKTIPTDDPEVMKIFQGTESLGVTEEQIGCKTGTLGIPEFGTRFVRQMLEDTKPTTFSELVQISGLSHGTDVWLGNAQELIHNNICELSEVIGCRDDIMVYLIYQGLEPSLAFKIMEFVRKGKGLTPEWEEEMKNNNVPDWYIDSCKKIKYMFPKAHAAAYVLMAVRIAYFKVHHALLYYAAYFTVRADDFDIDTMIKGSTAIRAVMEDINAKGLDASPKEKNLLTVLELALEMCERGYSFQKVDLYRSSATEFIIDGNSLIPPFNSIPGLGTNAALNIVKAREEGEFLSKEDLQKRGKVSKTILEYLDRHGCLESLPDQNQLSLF
Chain of Tumor susceptibility gene 101 protein (Homo sapiens) (Q99816 whole entry, looked up, the tested form may be a part): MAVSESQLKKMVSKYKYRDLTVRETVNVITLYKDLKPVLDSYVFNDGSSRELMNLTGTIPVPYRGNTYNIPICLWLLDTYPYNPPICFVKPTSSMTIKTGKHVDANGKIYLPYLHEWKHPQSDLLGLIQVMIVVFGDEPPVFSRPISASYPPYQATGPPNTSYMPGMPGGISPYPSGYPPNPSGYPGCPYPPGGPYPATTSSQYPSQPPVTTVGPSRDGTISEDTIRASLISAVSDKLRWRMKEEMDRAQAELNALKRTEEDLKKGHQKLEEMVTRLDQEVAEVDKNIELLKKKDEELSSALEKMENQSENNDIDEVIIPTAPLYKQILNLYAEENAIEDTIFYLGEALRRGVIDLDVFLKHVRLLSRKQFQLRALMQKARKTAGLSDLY

| Structure (SMILES) | Potency [1] | Potency [2] | Potency [3] | Potency [4] | Potency [5] | outcome [6] | outcome [7] | Potency [8] | Potency [9] | Potency [10] | Potency [11] | Potency [12] | Potency [13] | Potency [14] | Potency [15] | outcome [16] | outcome [17] | outcome [18] | outcome [19] | Potency [20] |
| --- | --- | --- | --- | --- | --- | --- | --- | --- | --- | --- | --- | --- | --- | --- | --- | --- | --- | --- | --- | --- |
| CC(C)(C=O)Cc1cc(C(C)(C)C)c(O)c(C(C)(C)C)c1 | inactive | inactive | inactive | inactive | inactive | inactive | inactive | inactive | inactive | inactive | inactive | inactive | inactive | inactive | inactive | inactive | inactive | inactive |  |  |
| CCCCN1CCC(n2c(=O)[nH]c3ccccc32)CC1 | inactive | inactive | inactive | inactive | inactive | inactive | inactive | inactive | inactive | inactive | inactive | inactive | inactive | inactive |  | inactive | inactive | inactive | inactive | inactive |
| NCCCCC(=O)O | inactive | inactive | inactive | inactive | inactive | inactive | inactive |  | inactive | inactive | inactive | inactive | inactive | inactive | inactive | inactive | inactive | inactive | inactive | inactive |
| O=C(O)c1cc(=O)c2c(Cl)cc(Cl)cc2[nH]1 | inactive | inactive | inactive | inactive | inactive | inactive | inactive | inactive | inactive | inactive | inactive |  | inactive | inactive | inactive | inactive | inactive | inactive | inactive | inactive |
| COc1ccccc1CNCCCCCCNCCCCCCCCNCCCCCCNCc1ccccc1OC | inactive | inactive | inactive | inactive | inactive | inactive | inactive |  | 1040 nM (active) | 2940 nM (active) | inactive | inactive | inactive | 50100 nM (active) | inactive | inactive | inactive | inactive | inactive | inactive |
| O=C(O)CNC(=O)C(CS)Cc1ccccc1 (stereo not given) | inactive | inactive | inactive | inactive | inactive | inactive | inactive | inactive | inactive | inactive | inactive | inactive | inactive |  | inactive | inactive | inactive | inactive | inactive |  |
| c1ccc(-c2ccccn2)nc1 | inactive | inactive | inactive | inactive | inactive | inactive | inactive |  | inactive | inactive | inactive | inactive | inactive | inactive | inactive | inactive | inactive | inactive | inactive |  |
